Compounds without any hit were thinned out: in the full panel of roughly 83,000, 20% have a hit.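 Activity criterion: percent growth below 10, measured after cells in 96-well plates were exposed to a single compound concentration for 48 hours.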 Unmarked numbers belong to inactive results. Calls of active or inactive are those of the source.
Tests used:
Assay in all cases: NCI-60 one-dose screen, 48 h (100 = growth as untreated, 0 = no growth, -100 = all killed)
[1] = system: SK-MEL-2 melanoma; conditions: 10 µM unless noted
[2] = system: EKVX NSCLC; conditions: 10 µM unless noted
[3] = system: SN12C renal; conditions: 10 µM unless noted
[4] = system: UO-31 renal; conditions: 10 µM unless noted
[5] = system: TK-10 renal; conditions: 10 µM unless noted
[6] = system: ACHN renal; conditions: 10 µM unless noted
[7] = system: CAKI-1 renal; conditions: 10 µM unless noted
[8] = system: A498 renal; conditions: 10 µM
[9] = system: HL-60(TB) leukemia; conditions: 10 µM unless noted
[10] = system: CCRF-CEM leukemia; conditions: 10 µM unless noted
[11] = system: MOLT-4 leukemia; conditions: 10 µM unless noted
[12] = system: SR leukemia; conditions: 10 µM unless noted
[13] = system: RPMI-8226 leukemia; conditions: 10 µM unless noted
[14] = system: OVCAR-8 ovarian; conditions: 10 µM unless noted
[15] = system: OVCAR-5 ovarian; conditions: 10 µM unless noted
[16] = system: OVCAR-4 ovarian; conditions: 10 µM unless noted
[17] = system: SK-OV-3 ovarian; conditions: 10 µM unless noted
[18] = system: IGROV1 ovarian; conditions: 10 µM unless noted
[19] = system: OVCAR-3 ovarian; conditions: 10 µM unless noted
[20] = system: HS 578T breast; conditions: 10 µM unless noted

SMILES | growth [1] | growth [2] | growth [3] | growth [4] | growth [5] | growth [6] | growth [7] | growth [8] | growth [9] | growth [10] | growth [11] | growth [12] | growth [13] | growth [14] | growth [15] | growth [16] | growth [17] | growth [18] | growth [19] | growth [20]
C=CCc1cc2c(cc1OCC)OCO2 | 104% | 91.1% | 98.8% | 95.4% | 92% | 111% | 102% | 91.3% | 98.1% | 106% | 113% | 126% | 112% | 103% | 95.7% | 108% | 80.3% | 121% | 107% | 93.2%
ClCCN(CCCl)c1nc(Cl)c(C2CC(c3ccccc3)=NN2c2cc(Cl)cc(Cl)c2)s1 (stereo not given) | 103% | 101% | 95.2% | 89.6% | 109% | 96.1% | 83.4% | 116% | 105% | 102% | 101% | 112% | 108% | 100% | 102% | 96.9% | 105% | 101% | 103% | 102%
COc1cc(/C=N/C2=C(C#N)C(c3ccco3)c3c(c4cc(C)ccc4oc3=O)O2)cc(OC)c1OC (stereo not given) | 94.1% | 95.1% | 99.5% | 67.9% | 109% | 90.1% | 85.8% | 86.6% | 96.1% | 96.5% | 106% | 74.8% | 101% | 101% | 105% | 97.6% | 92.6% | 83.1% | 91.4% | 64.3%
Fc1ccc(N2COOC3(OOC2)C2CC4CC(C2)CC3C4)cc1 | 88.8% | 79.4% | 101% | -74.9% (active) | 93% | 59.7% | 26% | 90.1% | 74% | 94.2% | 92.8% | -19.2% (active) | 95.4% | 86.7% | 98.6% | 101% | 105% | 16.5% | 97% | 109%
Fc1cccc(NCOOC2(OOCNc3cccc(F)c3)CCCCC2)c1 | 91.7% | 93.8% | 103% | -58.2% (active) | 90.8% | 95% | 52.3% | 92.4% | 88.3% | 84.1% | 97.6% | 31.5% | 99.6% | 96.8% | 96.2% | 98.5% | 103% | 40.1% | 99.3% | 104%
CC12CCC=CC1CCC1C2CCC2(C)C(c3ccc(=O)oc3)CCC12O (stereo not given) | -34.4% (active) | -90.1% (active) | -18.8% (active) | -94.5% (active) | -69.8% (active) | -89.9% (active) | -61.3% (active) | -19.9% (active) | -28% (active) | -16.6% (active) | -16.7% (active) | -4.41% (active) | -14.1% (active) | -51.4% (active) | -80.4% (active) | -52.8% (active) | -11% (active) | -12.3% (active) | -74.5% (active) | -14.8% (active)
C/C(Cc1ccc(Cl)cc1)=C(\c1ccc(OCCN2CCOCC2)cc1)c1ccc(OC(=O)Cc2ccccc2)cc1 | 84.9% | 93.3% | 93.8% | 67.5% | 86.7% | 104% | 71.6% | 98.6% | 100% | 98.9% | 94.8% | 87.1% | 84% | 92% | 91.1% | 101% | 109% | 86.4% | 101% | 99.1%
CC[C@H](C)[C@H](NC(=O)c1nccn1C)C(=O)N(C)[C@H](C[C@@H](OC(C)=O)c1nc(C(=O)N[C@@H](Cc2ccccc2)C[C@H](C)C(=O)OC)cs1)C(C)C | 28.5% | 52.8% | 40.2% | 47.3% | 41.9% | 42.3% | 33.8% | -9.78% (active) | -43.5% (active) | 15.9% | 15.9% | 14.2% | 24.6% | 16.3% | 38% | 48.4% | 19.4% | 35.6% | -19.8% (active) | 20.6%
COc1ccc(O)c(CNC(=O)CN2CCCC2=O)c1 | 103% | 100% | 97.6% | 98.7% | 105% | 99.7% | 97.4% | 93.6% | 142% | 26.4% | 101% | 98.5% | 99.4% | 106% | 95.1% | 103% | 112% | 104% | 103% | 94%
O=C(O)C(Cl)(Cl)C(F)(F)F | 105% | 105% | 104% | 93.5% | 98.3% | 107% | 95% | 95.1% | 110% | 100% | 112% | 122% | 108% | 112% | 103% | 104% | 110% | 104% | 101% | 95.9%
O=C(CC1(O)C(=O)Nc2ccc(Cl)cc21)c1ccc(C(=O)NCC2CCC3(CC2)OOC2(CCCCC2)OO3)cc1 (stereo not given) | 12.7% | -64.2% (active) | 28.2% | -81.1% (active) | -52.7% (active) | -87.3% (active) | -85.9% (active) | 26.9% | -62% (active) | -41.3% (active) | -39.9% (active) | -48.2% (active) | -42.4% (active) | 3.83% (active) | 47.4% | 14.4% | 57.2% | -18.6% (active) | -76.8% (active) | 16.1%
O=C(CC1(O)C(=O)N(Cc2ccccc2)c2ccc(Br)cc21)c1ccc(C(=O)NCC2CCC3(CC2)OOC2(CCCCC2)OO3)cc1 (stereo not given) | 34.1% | -65% (active) | -55.8% (active) | -73.3% (active) | -80.9% (active) | -83% (active) | -90.8% (active) | -74% (active) | -57.3% (active) | -41.6% (active) | -37.3% (active) | -40.7% (active) | -7.69% (active) | -40.9% (active) | 12.4% | -34.1% (active) | 83.4% | -36.2% (active) | -84.1% (active) | 22.6%
CC[C@]12C=CCN3CC[C@]4(C(=C(C(=O)OC)C1)Nc1cc(OC)c(OC(C)=O)cc14)[C@@H]32 | 41.5% | 55.6% | 8.6% (active) | 28.6% | 21.4% | 21.4% | 21% | -7.74% (active) | -8.44% (active) | 0.65% (active) | 9.7% (active) | 7.64% (active) | 7.27% (active) | 5.97% (active) | 43% | 38.6% | 2.29% (active) | 26.3% | 14.1% | 46.7%
CC(CC1CCCCC1)NCc1ccccc1 (stereo not given) | 102% | 99.1% | 94% | 66.2% | 94.2% | 96.1% | 99.9% | 89.5% | 111% | 100% | 100% | 105% | 106% | 106% | 91.1% | 113% | 111% | 107% | 105% | 98.5%
CC(C)=CCC[C@H](C(=O)O)[C@@H]1CC[C@]2(C)C3=C(CC[C@@]12C)[C@@]1(C)CC[C@H](O)C(C)(C)[C@@H]1CC3 | 91% | 95% | 102% | 89.8% | 93.8% | 101% | 75% | 104% | 85.1% | 109% | 88.6% | 91.8% | 88.8% | 96.4% | 96.8% | 103% | 96.7% | 103% | 107% | 99.9%
